# DT40 TDP1 CPT = DT40-hTDP1 cell growth loss with CPT | chicken DT40 Tdp1-/-;hTDP1 cells + 20 nM CPT, ATP luminescence, 48 h | Potency, µM (titrated, usually from 46.2 µM), hits mostly inhibitors | 12% of 420,000 active | AID 686979; note: nearly all actives have a fitted effect of over 55% in size
#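 Chicken DT40 Tdp1-/- cells complemented with human TDP1, 400 cells/well, exposed to compounds plus 20 nM camptothecin for at least 48 h at 37 C; viability read as ATP content by CellTiter-Glo luminescence.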
# TDP1 cell noCPT = qHTS for Inhibitors of human tyrosyl-DNA phosphodiesterase 1 (TDP1): qHTS in cells in absence of CPT; Potency, µM (doses to about 46.2 µM), hits mostly inhibitors; 15% of 420,000 active; AID 686978, 2013; DT40 Tdp1-/- hTDP1 cells, no CPT, ATP luminescence, 48 h; note: nearly all actives have a fitted effect of over 55% in size
#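 A cellular qHTS used chicken DT40 cells lacking endogenous Tdp1 but carrying stably transfected human TDP1. Compounds were applied without camptothecin, and cell growth kinetics were judged by ATP-dependent luminescence after ≥48 hr.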
# GCN5L2 inh = GCN5L2 (KAT2A) acetyltransferase inhibition. 0.21% of 390,000 active. GCN5L2 HAT assay, ThioGlo1 CoA-SH fluorescence. Potency, µM (doses to about 58.9 µM), hits mostly inhibitors. Q92830
#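 Fluorescence readout, Ex340nm/Em540nm: ThioGlo1 (50uM final) reacts with free CoA thiol released as 20nM GCN5L2 acetylates H3(1-25) peptide (75uM) using acetyl-CoA (70uM). Compound and enzyme sat 15 min beforehand; 20 min room-temperature reaction.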
# VDR inh = vitamin D3 receptor (human) inhibition; Potency, µM, hits mostly inhibitors; P11473; 0.93% of 400,000 active; VDR-SRC2-3 peptide fluorescence polarization, 2 h
# Target sequence (P11473 whole entry, looked up): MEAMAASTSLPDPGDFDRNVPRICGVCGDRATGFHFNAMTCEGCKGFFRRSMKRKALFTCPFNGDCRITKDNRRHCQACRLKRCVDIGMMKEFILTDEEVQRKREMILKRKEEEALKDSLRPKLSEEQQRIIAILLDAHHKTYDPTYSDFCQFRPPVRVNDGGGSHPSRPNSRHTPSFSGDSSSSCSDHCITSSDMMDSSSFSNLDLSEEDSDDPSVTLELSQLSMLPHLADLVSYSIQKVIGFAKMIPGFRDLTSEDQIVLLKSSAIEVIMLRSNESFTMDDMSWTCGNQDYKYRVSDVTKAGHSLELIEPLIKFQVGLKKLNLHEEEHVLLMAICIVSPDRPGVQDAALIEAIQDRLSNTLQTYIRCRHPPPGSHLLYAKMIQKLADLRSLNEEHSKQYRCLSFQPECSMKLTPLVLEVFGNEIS
#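 The screen uses fluorescence polarization to detect compounds that interfere with recruitment of the SRC2-3 coactivator peptide to VDR; plates are read after 2 h at room temperature.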
# TDP1 inh = TDP1 (human) enzyme inhibition. AID 485290. recombinant TDP1, AlphaScreen DNA substrate cleavage. Q9NUW8. 0.28% of 350,000 active. Potency, µM (doses to about 130 µM), actives largely listed as inhibitors; note: nearly all actives have a fitted effect of over 40% in size
#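 Tdp1 1 nM final; 15 min RT w/ cpd; substrate 15 nM, 5 min; beads 10 ug/ml, 10 min; AlphaScreen read. Neg ctrl: no enzyme.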
# PLK1 PBD block = PLK1 (human) polo-box domain binding inhibition | P53350 | Plk1 PBD binding of FITC phosphopeptide, fluorescence polarization | Potency, µM, most hits filed as inhibitors | 2.8% of 360,000 active; note: series mostly up to about 57 µM; nearly all actives have a fitted effect of over 65% in size
# Numbers stand for hits; - = inactive; ? = inconclusive; . = no result given; [ ] = remark or other dose. Hits are enriched below; roughly 18% of the tested compounds scored in any of these assays. Calls come from the whole dose curve; as a rule, active = well fitted curve in the direction sought with a large enough effect; inconclusive = small, poorly fitted or top-dose-only effect, or another doubt; inactive = no such curve, though single readings can be large; an effect the other way counts as inactive or inconclusive.
SMILES,DT40 TDP1 CPT,TDP1 cell noCPT,GCN5L2 inh,VDR inh,TDP1 inh,PLK1 PBD block
CC1=C(C(N)=O)C(c2cccc(O)c2)n2ncnc2N1 (configuration not stated),-,-,-,-,-,.
CCOC(=O)C1=CCC(c2ccc(C#N)cc2)N(S(=O)(=O)c2ccc(C)cc2)C1 (configuration not stated),18µM,16µM,.,.,.,-
N#CCCN(C(=O)COC(=O)CNC(=O)c1cccs1)c1ccc(F)cc1,-,-,-,-,-,-
Cc1ccc(S(=O)(=O)N2CCC(C(=O)Nc3ccc(C)c(Cl)c3)CC2)cc1,?,?,-,-,.,.
Cc1cnc(-n2ncc(C(=O)NCCCc3ccncc3)c2C)nc1-c1ccc(F)cc1,-[9.04 µM],-,.,.,.,.
O=C(c1ccccc1)c1ccc(N2CCOCC2)c(NC(=O)c2ccco2)c1,?,20.6µM,-,-,-,-
N#Cc1cccc(NC(=O)Nc2cccs2)c1,?,16µM,-,-,-,-
COc1ccc(Nc2c3c(nc4ccc(NC(=O)/C=C/c5cccc(OC)c5OC)cc24)CCCC3)cc1OC,2.3µM,4.6µM,-,-,-,.
COc1cc(C2Nc3cc(Cl)c(S(N)(=O)=O)cc3S(=O)(=O)N2)ccc1OCc1ccccc1 (configuration not stated),?,?,-,-,-,23.8µM
CC1CCCCN1CCNC(=O)C1CCCN(c2ncnc3c2nc2n3CCCCC2)C1 (configuration not stated),-,-,-,-,-,-
CCN(c1ccccc1)S(=O)(=O)c1cccc(C(=O)OCC(=O)c2c(N)n(C)c(=O)n(C)c2=O)c1,?,18µM,.,-,.,-
Cc1cccc(-n2c3nc(=O)[nH]c(=O)c-3cc3cc([N+](=O)[O-])ccc32)c1,4.6µM,-,-,-,-,11µM
Nc1ccccc1C(=O)/C=C/c1ccccc1,.,.,.,-,-,.
COc1cc([N+](=O)[O-])ccc1NC(=O)CC(C)C,-,-,-,-,-,-
O=C1/C(=C/c2cccnc2)SC(=S)N1N1CCOCC1,?,-,-,-,.,-
Cc1ccc(NC(=S)NNC(=O)Nc2ccccc2)cc1,?,?,-,-,-,-
O=C(NCCc1csc(-c2ccccc2)n1)c1ccc(Br)o1,?,21µM,-,-,-,-
CC(=O)Nc1cc(-c2ccc(F)cc2)cn2c(-c3ccc(F)cc3)cnc12,16µM,18µM,.,.,.,?
CC(=O)Nc1ccc(NC(=O)CSc2nnc3c4ccccc4n(C)c3n2)cc1,-,-,-,-,-,-
CC(C)(C)OC(=O)N1CCC(NC(=O)c2ncn(Cc3ccccc3)c2C(=O)NC2CCN(C(=O)OC(C)(C)C)CC2)CC1,23.1µM,?,-,-,-,-
CCOc1ccccc1OCCCC(=O)Nc1sccc1C(N)=O,?,16µM,-,-,-,-
CCOC(=O)C1=CCC(c2cccc(C)c2)N(S(=O)(=O)c2ccc(C)cc2)C1 (configuration not stated),18µM,16µM,.,.,.,-
CN(C[C@H](Cc1ccccc1)N(C[C@H](Cc1ccccc1)N(CCc1cc(C(F)(F)F)cc(C(F)(F)F)c1)N=O)N=O)N=O,?,21µM,-,-,-,-
Cc1ccc(C)c(N2CCN(S(=O)(=O)c3cc(C(=O)Nc4ccc(Oc5ccccc5)cc4)ccc3F)CC2)c1,?,?,-,-,-,.
O=C(CSc1ncc(-c2ccc(Cl)cc2)[nH]1)Nc1ccccc1F,?,?,-,-,-[12.3 µM],.
SMILES,DT40 TDP1 CPT,TDP1 cell noCPT,GCN5L2 inh,VDR inh,TDP1 inh,PLK1 PBD block
CCCN(C(=O)c1cc(S(=O)(=O)N(C)c2ccc(OCC)cc2)ccc1C)C1CCS(=O)(=O)C1 (configuration not stated),?,26µM,-,-,-,-
O=C(NCCC(=O)N(CCc1ccccc1)Cc1ccccc1)c1ccc([N+](=O)[O-])cc1,?,23µM,-,-,-,-
Cc1ccc(S(=O)(=O)N2CC3(O)CN(C(=O)OC(C)C)N(C(=O)OC(C)C)CC3(OC(=O)NCc3ccco3)C2)cc1 (configuration not stated),?,20.6µM,.,.,.,-
COC(=O)Cc1sc(-c2ccccn2)nc1-c1ccccc1,?,16µM,-,25µM,-,4.7µM
Cc1ccc(S(=O)(=O)c2nc(-c3ccccc3F)oc2N2CCCCC2)cc1,?,14.6µM,-,-,.,.
CS(=O)(=O)c1ncc(Cl)c(C(=O)Nc2ccc(N3CCOCC3)cc2)n1,1.2µM,1.1µM,-,-,-,?
NS(=O)(=O)c1ccc(CNC(=O)c2sccc2-c2ccccc2)cc1,-,-,-,-,-,-
COc1ccc(-c2noc(CNC(=O)c3ccoc3C)n2)cc1,-,-,-,-,-,-
Cc1csc(NC(=O)c2ccc(Cn3nc(C)c(Br)c3C)o2)n1,?,21µM,-,-,-,-
O=C(Nc1ccnn1C1CCN(CCCc2ccccc2)CC1)c1cccc(F)c1,?,-,-,-,-,-
COc1ccc(OCC(=O)Nc2ccc(S(=O)(=O)N(C)c3ccccc3)cc2)cc1,-,-,-,-,-,-
NS(=O)(=O)c1ccc(CCNC(=O)c2coc3ccccc3c2=O)cc1,-,-,-,-,.,-
COc1cc(OC)cc(C(=O)N[C@H](C(=O)Nc2cc(F)ccc2C)C(C)C)c1,-,-,-,-,.,-
CN(C)C1CCN(Cc2cc(COCc3ccccc3)c3cccnc3c2O)C1 (configuration not stated),.,.,-,-,-,.
Cc1ccc(C)c(S(=O)(=O)N2CCN(C(=O)CNC(=O)c3ccc4ccccc4c3)CC2)c1,?,16µM,-,-,-,-
c1ccc2c(c1)Cc1cc3cc4c(cc3nc1-2)OCO4,.,.,.,.,-,.
Cc1ccc(-c2nc3cc(Cl)ccc3o2)cc1NC(=O)COc1ccc(F)cc1,-,-,-,-,-,.
COc1ccc(-c2c(C(=O)c3ccccc3)[nH]c(N)c2C(=O)NCc2ccccc2)cc1OC,?,?,.,.,.,-
Oc1cccc2c(CC(O)c3c[nH]c4ccccc34)ccnc12 (configuration not stated),?,11µM,.,.,.,.
COc1ccc(Nc2oc(/C=C/c3cc(OC)c(OC)c(OC)c3)nc2C#N)cc1,?,?,-,-,-,.
CCOCCn1c(CN2CCN(c3ccc(F)cc3)CC2)nc2c1c(=O)n(C)c(=O)n2C,13µM,18µM,-,-,-,-
O=C(Nc1cccc(S(=O)(=O)c2cccc(NC(=O)c3ccco3)c2)c1)c1ccco1,?,13µM,-,-,.,-
Nc1ncnc2c1ncn2[C@@H]1O[C@H](C(=O)N(CCC2=CCCCC2)CC2CC2)[C@@H](O)[C@H]1O,?,16µM,.,.,.,-

# High-throughput results (PubChem)
